Records with an inconclusive call do not appear. The source made the active and inactive calls. Unless noted, the call rests on the fitted dose curve; in most records, active means well fitted curve in the direction sought with a large enough effect in the repeat runs; inconclusive means weak or mixed curves; inactive means no such curve, though single readings can be large; an effect the other way counts as inactive or inconclusive.
Assays:
[1] = qHTS assay to identify small molecule antagonists of the estrogen related receptor (ERR) signaling pathway from Tox21 library - cell viability counter screen (AID 1224834); details: ERR reporter cells viability, CellTiter-Fluor, 17.5 h; series mostly up to 92.4 µM; further: nearly all actives have a fitted effect of over 30% in size; further: potency means the concentration at half of the fitted maximal effect
Method in brief: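 ERR cells, 2,000/well; 6 h settle at 37 C/5% CO2; pin-tool compound transfer in DMSO; 17.5 h at 37 C; CellTiter-Fluor, 30 min; fluorescence intensity.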

[2] = qHTS assay to identify small molecule agonists of the constitutive androstane receptor (CAR) signaling pathway - cell viability counter screen (AID 1224836); details: HepG2-CYP2B6-hCAR viability, CellTiter-Fluor, 23 h, PK11195 added to every well; series mostly up to 92.4 µM; further: nearly all actives have a fitted effect of over 45% in size
Method in brief: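 23 h treatment, 37 C, 5% CO2. Cell line: HepG2 stably expressing hCAR with a CYP2B6-2.2kb construct. Co-treatment: PK11195, 0.75 uM final. Read-out: CellTiter-Fluor fluorescence intensity.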

[3] = qHTS assay to identify small molecule antagonists of the constitutive androstane receptor (CAR) signaling pathway - cell viability counter screen (AID 1224837); details: HepG2-CYP2B6-hCAR viability, CellTiter-Fluor, 23 h, co-treated with 50 nM CITCO; series mostly up to 92.4 µM; further: nearly all actives have a fitted effect of over 45% in size
Method in brief: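 Viability was measured with CellTiter-Fluor in a HepG2 line carrying stably transfected hCAR and a CYP2B6-2.2kb construct. Cells were exposed for 23 hr at 37 C to 15 compound concentrations with 50 nM CITCO as agonist.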

[4] = biological target: Nuclear receptor subfamily 1 group I member 3 (Homo sapiens) (UniProt Q14994); experiment: qHTS assay to identify small molecule antagonists of the constitutive androstane receptor (CAR) signaling pathway (AID 1224838); details: HepG2-CYP2B6-hCAR luciferase, CITCO-stimulated, 24 h; series mostly up to 92.4 µM;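 further: HepG2 cells stably expressing hCAR with CYP2B6 luciferase reporter stimulated by CITCO; nearly all actives have a fitted effect of over 40% in size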
Method in brief: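 Antagonist mode used CITCO at a final 50 nM to activate CAR in human hepatoma HepG2 cells carrying stable hCAR and a 2.2 kb CYP2B6 promoter-luciferase construct. Compounds were tested at 15 concentrations over 24 h, with luminescence as the end point.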

[5] = biological target: Nuclear receptor subfamily 1 group I member 3 (Homo sapiens) (UniProt Q14994); experiment: qHTS assay to identify small molecule agonists of the constitutive androstane receptor (CAR) signaling pathway (AID 1224839); details: HepG2 hCAR CYP2B6-luciferase, agonist mode, 24 h; series mostly up to 92.4 µM; further: nearly all actives have a fitted effect of over 15% in size; further: potency means the concentration at half of the fitted maximal effect
Method in brief: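 Compounds tested at 15 concentrations on HepG2 cells stably harbouring hCAR and CYP2B6-2.2kb reporter constructs, co-treated with PK11195 (0.75 uM final), 24 h at 37 C; luminescent reporter signal quantified.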

[6] = qHTS assay to identify small molecule antagonists of the estrogen related receptor signaling pathway with the pleiotropic PPARgamma coactivator (PGC) from Tox21 10K library - cell viability counter screen (AID 1224840; active means well fitted cell-killing curve with a large enough effect in the repeat runs, not every such curve was filed as active; further: nearly all actives have a fitted effect of over 40% in size); details: PGC/ERR reporter cells viability, CellTiter-Fluor, 17.5 h; series mostly up to 92.4 µM
Method in brief: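 Multiplexed viability counter screen in the PGC/ERR cell line: cells treated with DMSO-dissolved compounds for 17.5 hours at 37 C, then viability measured as CellTiter-Fluor fluorescence.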

[7] = qHTS assay to identify small molecule agonists of the estrogen related receptor signaling pathway with the pleiotropic PPARgamma coactivator (PGC) from Tox21 10K library (AID 1224842); details: PGC/ERR reporter cell line, luciferase ONE-Glo, 18 h; series mostly up to 92.4 µM; further: nearly all actives have a fitted effect of over 15% in size
Method in brief: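 Luminescence from One-Glo (30 min, room temperature) measured after PGC/ERR cells had 18 h at 37 C with pinned compound (23 nL in DMSO). Cells had been seeded at 2,000 per well and pre-incubated 6 h.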

[8] = biological target: Thyrotropin receptor (Homo sapiens) (UniProt P16473); experiment: qHTS assay to identify small molecule agonists of the thyroid stimulating hormone receptor (TSHR) signaling pathway (AID 1224843; calls by dose curve; further: nearly all actives have a fitted effect of over 45% in size); details: TSHR-HEK293 cells, cAMP HTRF, agonist mode, 30 min; series mostly up to 92.4 µM
Method in brief: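 A cell-based cAMP HTRF format was run in TSHR-transfected HEK293 cells, 800 per well. Treatment: 30 min, room temperature. Detection: 1 h with labelled cAMP and anti-cAMP cryptate. Concentration-response over 15 points, three replicates.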

[9] = biological target: Luciferin 4-monooxygenase (Photinus pyralis) (UniProt P08659); experiment: qHTS assay to identify small molecule inhibitors of firefly luciferase (AID 1224835); further: nearly all actives have a fitted effect of over 25% in size; further: potency means the concentration at half of the fitted maximal effect; details: purified P. pyralis luciferase, luminescence inhibition; series mostly up to 115 µM
Method in brief: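 Inhibition of purified Photinus luciferase is measured by luminescence. Substrate levels (D-luciferin, ATP) sit at their KM values. Each compound is tested in a concentration series.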

[10] = qHTS assay to identify small molecule antagonists of the estrogen related receptor signaling pathway with the pleiotropic PPARgamma coactivator (PGC) from Tox21 10K library (AID 1224841; call rule not given here; further: actives are mostly falling curves and most rising ones were filed inactive; nearly all actives have a fitted effect of over 50% in size); details: PGC/ERR reporter cell line, ONE-Glo luciferase, 18 h; series mostly up to 92.4 µM
Method in brief: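 Steps: plate 2,000 PGC/ERR cells per well; incubate 6 h at 37 C with 5% CO2; transfer compounds from DMSO stocks by pin tool; incubate 18 h at 37 C; add One-Glo; measure luminescence 30 min later.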
On the % scale 0 is the no-effect control and ±100 the full control effect.

Sequence of Thyrotropin receptor (Homo sapiens) (P16473 whole entry, looked up): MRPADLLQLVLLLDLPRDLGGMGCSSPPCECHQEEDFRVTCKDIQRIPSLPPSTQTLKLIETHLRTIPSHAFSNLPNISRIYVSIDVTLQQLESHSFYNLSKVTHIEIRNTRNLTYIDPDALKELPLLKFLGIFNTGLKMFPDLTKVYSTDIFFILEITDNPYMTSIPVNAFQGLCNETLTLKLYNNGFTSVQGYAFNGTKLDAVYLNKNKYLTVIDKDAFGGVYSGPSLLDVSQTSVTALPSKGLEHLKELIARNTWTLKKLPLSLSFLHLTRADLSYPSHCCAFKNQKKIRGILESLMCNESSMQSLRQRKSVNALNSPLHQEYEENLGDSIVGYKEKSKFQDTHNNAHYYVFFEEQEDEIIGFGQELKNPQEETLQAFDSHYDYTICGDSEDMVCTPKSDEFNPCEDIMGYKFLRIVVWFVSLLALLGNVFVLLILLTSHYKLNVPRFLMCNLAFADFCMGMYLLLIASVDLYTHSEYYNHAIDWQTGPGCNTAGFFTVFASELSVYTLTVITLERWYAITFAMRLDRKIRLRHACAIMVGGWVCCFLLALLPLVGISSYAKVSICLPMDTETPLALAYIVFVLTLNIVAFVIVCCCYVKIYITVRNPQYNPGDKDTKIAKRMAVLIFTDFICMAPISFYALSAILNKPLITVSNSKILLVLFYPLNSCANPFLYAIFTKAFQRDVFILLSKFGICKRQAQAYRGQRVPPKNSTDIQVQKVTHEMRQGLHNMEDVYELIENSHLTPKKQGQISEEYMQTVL
Sequence of Luciferin 4-monooxygenase (Photinus pyralis) (P08659 whole entry, looked up): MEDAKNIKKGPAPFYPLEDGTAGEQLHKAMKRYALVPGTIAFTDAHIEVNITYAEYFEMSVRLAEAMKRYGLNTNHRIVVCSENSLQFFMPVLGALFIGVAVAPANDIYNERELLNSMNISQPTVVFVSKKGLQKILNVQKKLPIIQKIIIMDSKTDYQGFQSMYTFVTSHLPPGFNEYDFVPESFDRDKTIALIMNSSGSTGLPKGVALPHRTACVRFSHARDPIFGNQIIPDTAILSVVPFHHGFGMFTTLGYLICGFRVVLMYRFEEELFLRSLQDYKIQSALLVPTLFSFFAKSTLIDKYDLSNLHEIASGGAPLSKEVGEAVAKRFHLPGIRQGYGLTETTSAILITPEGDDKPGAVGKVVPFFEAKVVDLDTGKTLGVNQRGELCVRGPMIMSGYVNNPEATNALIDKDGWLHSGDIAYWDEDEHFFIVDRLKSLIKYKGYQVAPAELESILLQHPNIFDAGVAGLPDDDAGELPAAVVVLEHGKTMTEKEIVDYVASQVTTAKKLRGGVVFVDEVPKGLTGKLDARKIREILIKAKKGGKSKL
Sequence of Nuclear receptor subfamily 1 group I member 3 (Homo sapiens) (Q14994 whole entry, looked up): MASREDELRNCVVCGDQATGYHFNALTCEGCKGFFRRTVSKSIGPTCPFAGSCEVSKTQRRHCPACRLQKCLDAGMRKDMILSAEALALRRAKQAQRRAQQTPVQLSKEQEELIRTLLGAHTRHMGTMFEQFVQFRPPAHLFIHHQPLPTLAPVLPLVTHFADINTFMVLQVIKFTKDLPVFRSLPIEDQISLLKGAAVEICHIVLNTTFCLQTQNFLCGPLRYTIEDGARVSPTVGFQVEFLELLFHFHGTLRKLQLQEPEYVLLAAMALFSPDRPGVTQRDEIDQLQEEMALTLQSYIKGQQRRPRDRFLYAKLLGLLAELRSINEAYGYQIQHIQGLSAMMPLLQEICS

CC(C)CC(C)(N)C#N (stereo not given)
inactive: Potency [1] | outcome [2] | outcome [3] | Potency [4] | Potency [5] | outcome [6]

COc1ccc2cc1Oc1cc3c(cc1OC)CC[N+](C)(C)[C@H]3Cc1ccc(cc1)Oc1c(OC)c(OC)cc3c1[C@@H](C2)[N+](C)(C)CC3
inactive: Potency [1] | outcome [2] | outcome [3] | Potency [4] | Potency [5] | outcome [6] | Potency [7] | Potency [8]

O=S(=O)(O)c1cc(O)c(O)c(S(=O)(=O)O)c1
inactive: Potency [1] | outcome [2] | outcome [3] | Potency [4] | Potency [5] | outcome [6]

CC(C)(C)C(=O)Oc1ccc(S(=O)(=O)Nc2ccccc2C(=O)NCC(=O)O)cc1
inactive: Potency [1] | outcome [2] | outcome [3] | Potency [4] | Potency [5] | outcome [6]

CN(C)CCCN(C)CCCN(C)C
inactive: Potency [1] | outcome [2] | outcome [3] | outcome [6] | Potency [8]

CC(C)[C@H]1CC[C@@H](C)CC1=O
inactive: Potency [1] | outcome [2] | outcome [3] | outcome [6] | Potency [8]

O=C1NC(=O)C2CC=CCC12 (stereo not given)
inactive: Potency [1] | outcome [2] | outcome [3] | Potency [5] | outcome [6] | Potency [8]

O=C(O)c1cc(C(=O)O)cc(C(=O)O)c1
inactive: Potency [1] | outcome [2] | Potency [4] | Potency [5] | outcome [6] | Potency [8]

CC1=NN(c2cc(S(=O)(=O)O)ccc2Cl)C(=O)C1N=Nc1ccccc1 (stereo not given)
active: Potency [1] 48.6 µM
inactive: Potency [4] | Potency [5] | Potency [8]

NC(N)=NCCN1CCCCCCC1
inactive: viability change, negative = cytotoxic [1] 1.48% [at 0.349 µM] | viability change, negative = cytotoxic [6] -1.22% [at 0.349 µM] | activation [8] -0.603% [at 0.349 µM]

Cc1ccc(-c2ccccc2C#N)cc1
inactive: Potency [1] | outcome [2] | Potency [4] | Potency [5] | outcome [6] | Potency [8]

O=C1c2ccccc2C(=O)c2cc(O)ccc21
inactive: outcome [2] | outcome [3] | Potency [4] | outcome [6] | Potency [8]
active: Potency [9] 28.3 µM | Potency [5] 54.5 µM

CCCCCCCCCCCCCCC(=O)O
inactive: Potency [1] | outcome [2] | outcome [3] | Potency [5] | outcome [6] | Potency [8]

CCCOC(=O)CC
inactive: Potency [1] | outcome [2] | outcome [3] | Potency [5] | outcome [6] | Potency [8]

c1ccc(CCc2ccccc2)cc1
inactive: Potency [1] | outcome [2] | outcome [3] | Potency [5] | outcome [6] | Potency [10] | Potency [7]

CCCCc1ccc2c(n1)[C@@H](c1ccc(OC)cc1C[C@H](C)C(=O)O)[C@H](C(=O)O)[C@H]2c1ccc2c(c1)OCO2
inactive: Potency [9] | outcome [2] | outcome [3] | Potency [4] | Potency [5] | outcome [6] | Potency [8]

C=CCCC(=O)O
inactive: Potency [1] | outcome [2] | outcome [3] | Potency [5] | outcome [6] | Potency [7] | Potency [8]

COCCOC[C@H](CC1(C(=O)NC2CCC(C(=O)O)CC2)CCCC1)C(=O)Oc1ccc2c(c1)CCC2 (stereo not given in full)
inactive: Potency [9] | outcome [2] | outcome [3] | Potency [4] | Potency [5] | outcome [6] | Potency [7]

C[C@@H]1CCC[C@H](C)N1
inactive: Potency [9] | outcome [2] | outcome [3] | Potency [4] | Potency [5] | outcome [6] | Potency [7] | Potency [8]

CC1(C)[C@@H]2CC[C@@]1(C)[C@H](O)C2
inactive: Potency [1] | outcome [2] | outcome [3] | outcome [6] | Potency [8]

CCC(C)(CCCC(C)C)OC(C)=O (stereo not given)
inactive: Potency [1] | outcome [2] | Potency [4] | Potency [5] | outcome [6] | Potency [8]

Cc1c(N)c(=O)n(-c2ccccc2)n1C
inactive: Potency [1] | outcome [2] | outcome [3] | outcome [6] | Potency [8]

CN1CC(=O)N/C1=N/C(=O)Nc1cccc(Cl)c1
inactive: Potency [1] | outcome [2] | outcome [3] | outcome [6] | Potency [8]
active: Potency [5] 33.5 µM

COc1ccnc(CS(=O)c2nc3cc(OC(F)F)ccc3[nH]2)c1OC (stereo not given)
inactive: Potency [1] | outcome [2] | outcome [3] | Potency [5] | outcome [6] | Potency [8]

CCCCCCCCCCCCSC
inactive: Potency [1] | outcome [2] | outcome [6] | Potency [8]

CCC(C)(CN(C)C)OC(=O)c1ccccc1 (stereo not given)
inactive: Potency [1] | outcome [2] | outcome [3] | outcome [6]

CCO[Si](OCC)(OCC)c1ccccc1
inactive: Potency [1] | outcome [2] | outcome [6] | Potency [7] | Potency [8]

O=CN(CCO)CCO
inactive: Potency [1] | outcome [2] | outcome [3] | outcome [6] | Potency [7] | Potency [8]

O=C(O)c1cn(C2CC2)c2cc(N3CCNCC3)c(F)cc2c1=O
inactive: Potency [1] | outcome [2] | outcome [3] | outcome [6] | Potency [8]

[O-][n+]1cccc(CO)c1
inactive: Potency [1] | outcome [2] | Potency [5] | outcome [6] | Potency [8]

c1coc(CNc2ncnc3nc[nH]c23)c1
inactive: Potency [1] | outcome [6] | Potency [8]

CCNS(=O)(=O)c1ccc(C)cc1
inactive: Potency [1] | outcome [2] | outcome [3] | outcome [6]

— PubChem BioAssay (Tox21)
